From ChEMBL document CHEMBL1961873, “Compounds: GSK PKIS; Assays: Nanosyn kinase panel” (2012)

Tests used:
[1] = target: Mast/stem cell growth factor receptor Kit (Homo sapiens) (UniProt P10721); conditions: at 1 µM
[2] = test system: Mast/stem cell growth factor receptor Kit (Homo sapiens), P10721 [D816V]; conditions: at 0.1 µM
[3] = test system: Mast/stem cell growth factor receptor Kit (Homo sapiens), P10721 [D816V]; conditions: at 1 µM
[4] = test system: Mast/stem cell growth factor receptor Kit (Homo sapiens), P10721 [T670I]; conditions: at 0.1 µM
[5] = test system: Mast/stem cell growth factor receptor Kit (Homo sapiens), P10721 [T670I]; conditions: at 1 µM
[6] = test system: Mast/stem cell growth factor receptor Kit (Homo sapiens), P10721 [V560G]; conditions: at 0.1 µM
[7] = test system: Mast/stem cell growth factor receptor Kit (Homo sapiens), P10721 [V560G]; conditions: at 1 µM
[8] = target: Tyrosine-protein kinase Lck (Homo sapiens) (UniProt P06239); conditions: at 0.1 µM
[9] = target: Tyrosine-protein kinase Lck (Homo sapiens) (UniProt P06239); conditions: at 1 µM
[10] = target: Leukocyte tyrosine kinase receptor (Homo sapiens) (UniProt P29376); conditions: at 0.1 µM
[11] = target: Leukocyte tyrosine kinase receptor (Homo sapiens) (UniProt P29376); conditions: at 1 µM
[12] = target: Tyrosine-protein kinase Lyn (Homo sapiens) (UniProt P07948); conditions: at 0.1 µM
[13] = target: Tyrosine-protein kinase Lyn (Homo sapiens) (UniProt P07948); conditions: at 1 µM
[14] = target: Tyrosine-protein kinase Lyn (Homo sapiens) (UniProt P07948); conditions: at 0.1 µM; remark: listed apart in the source
[15] = target: Tyrosine-protein kinase Lyn (Homo sapiens) (UniProt P07948); conditions: at 1 µM; remark: listed apart in the source
[16] = target: T1, Tyrosine-protein kinase Mer (Homo sapiens) (UniProt Q12866); conditions: at 0.1 µM
T1 sequence (whole entry): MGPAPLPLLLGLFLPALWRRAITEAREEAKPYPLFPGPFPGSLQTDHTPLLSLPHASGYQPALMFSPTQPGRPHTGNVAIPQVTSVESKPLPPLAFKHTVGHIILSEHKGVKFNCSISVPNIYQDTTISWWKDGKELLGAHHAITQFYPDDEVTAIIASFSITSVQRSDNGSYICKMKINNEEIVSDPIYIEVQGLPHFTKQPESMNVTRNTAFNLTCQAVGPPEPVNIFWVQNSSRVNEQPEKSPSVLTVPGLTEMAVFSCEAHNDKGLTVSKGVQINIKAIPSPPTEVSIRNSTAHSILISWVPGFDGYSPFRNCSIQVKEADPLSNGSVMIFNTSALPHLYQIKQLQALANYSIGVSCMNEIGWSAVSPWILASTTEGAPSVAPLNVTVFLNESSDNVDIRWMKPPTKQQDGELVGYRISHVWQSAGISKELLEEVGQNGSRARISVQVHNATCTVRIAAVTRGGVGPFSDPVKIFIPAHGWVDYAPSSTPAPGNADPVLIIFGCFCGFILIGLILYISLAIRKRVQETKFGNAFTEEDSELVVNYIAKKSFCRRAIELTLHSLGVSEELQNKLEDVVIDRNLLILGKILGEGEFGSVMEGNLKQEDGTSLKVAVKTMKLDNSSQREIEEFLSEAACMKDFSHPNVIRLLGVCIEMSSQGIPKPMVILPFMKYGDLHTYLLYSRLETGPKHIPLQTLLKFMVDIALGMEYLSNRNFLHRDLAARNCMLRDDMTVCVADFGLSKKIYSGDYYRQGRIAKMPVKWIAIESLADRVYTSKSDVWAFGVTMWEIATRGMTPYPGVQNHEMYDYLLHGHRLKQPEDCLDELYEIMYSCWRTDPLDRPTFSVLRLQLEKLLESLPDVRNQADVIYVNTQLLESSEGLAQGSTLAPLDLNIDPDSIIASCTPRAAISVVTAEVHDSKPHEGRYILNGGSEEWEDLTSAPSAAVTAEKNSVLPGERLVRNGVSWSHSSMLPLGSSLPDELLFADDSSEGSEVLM

[17] = target: T1, Tyrosine-protein kinase Mer (Homo sapiens); conditions: at 1 µM
[18] = target: Hepatocyte growth factor receptor (Homo sapiens) (UniProt P08581); conditions: at 0.1 µM
[19] = target: Hepatocyte growth factor receptor (Homo sapiens) (UniProt P08581); conditions: at 1 µM
[20] = target: T2, Muscle, skeletal receptor tyrosine-protein kinase (Homo sapiens) (UniProt O15146); conditions: at 0.1 µM;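 also: values are mean inhibition of MuSK from the GSK PKIS kinase screening panel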
T2 sequence (whole entry): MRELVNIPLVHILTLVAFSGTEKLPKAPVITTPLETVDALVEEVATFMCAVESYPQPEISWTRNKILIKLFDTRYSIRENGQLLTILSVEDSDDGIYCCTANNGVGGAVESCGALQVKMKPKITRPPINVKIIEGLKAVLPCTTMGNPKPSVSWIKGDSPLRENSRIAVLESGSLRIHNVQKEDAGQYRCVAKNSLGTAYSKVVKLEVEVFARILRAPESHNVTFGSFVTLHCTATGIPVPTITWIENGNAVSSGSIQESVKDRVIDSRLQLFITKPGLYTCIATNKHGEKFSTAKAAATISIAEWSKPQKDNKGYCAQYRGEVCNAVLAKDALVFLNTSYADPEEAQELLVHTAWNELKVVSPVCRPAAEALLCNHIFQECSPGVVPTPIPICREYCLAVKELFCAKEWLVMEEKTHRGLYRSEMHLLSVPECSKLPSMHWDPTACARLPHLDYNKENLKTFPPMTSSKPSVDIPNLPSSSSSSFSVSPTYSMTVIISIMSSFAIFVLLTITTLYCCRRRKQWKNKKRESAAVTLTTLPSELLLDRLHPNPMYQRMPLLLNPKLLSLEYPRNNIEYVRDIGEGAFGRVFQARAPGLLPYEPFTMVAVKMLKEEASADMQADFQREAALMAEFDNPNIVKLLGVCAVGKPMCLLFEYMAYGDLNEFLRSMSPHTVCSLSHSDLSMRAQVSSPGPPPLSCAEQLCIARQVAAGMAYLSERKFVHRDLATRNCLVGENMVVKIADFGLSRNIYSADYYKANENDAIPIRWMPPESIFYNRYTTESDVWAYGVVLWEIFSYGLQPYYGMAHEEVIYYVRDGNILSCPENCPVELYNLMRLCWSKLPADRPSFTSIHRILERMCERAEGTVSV

Chain of Mast/stem cell growth factor receptor Kit (Homo sapiens), P10721 [V560G] (P10721 whole entry V560G): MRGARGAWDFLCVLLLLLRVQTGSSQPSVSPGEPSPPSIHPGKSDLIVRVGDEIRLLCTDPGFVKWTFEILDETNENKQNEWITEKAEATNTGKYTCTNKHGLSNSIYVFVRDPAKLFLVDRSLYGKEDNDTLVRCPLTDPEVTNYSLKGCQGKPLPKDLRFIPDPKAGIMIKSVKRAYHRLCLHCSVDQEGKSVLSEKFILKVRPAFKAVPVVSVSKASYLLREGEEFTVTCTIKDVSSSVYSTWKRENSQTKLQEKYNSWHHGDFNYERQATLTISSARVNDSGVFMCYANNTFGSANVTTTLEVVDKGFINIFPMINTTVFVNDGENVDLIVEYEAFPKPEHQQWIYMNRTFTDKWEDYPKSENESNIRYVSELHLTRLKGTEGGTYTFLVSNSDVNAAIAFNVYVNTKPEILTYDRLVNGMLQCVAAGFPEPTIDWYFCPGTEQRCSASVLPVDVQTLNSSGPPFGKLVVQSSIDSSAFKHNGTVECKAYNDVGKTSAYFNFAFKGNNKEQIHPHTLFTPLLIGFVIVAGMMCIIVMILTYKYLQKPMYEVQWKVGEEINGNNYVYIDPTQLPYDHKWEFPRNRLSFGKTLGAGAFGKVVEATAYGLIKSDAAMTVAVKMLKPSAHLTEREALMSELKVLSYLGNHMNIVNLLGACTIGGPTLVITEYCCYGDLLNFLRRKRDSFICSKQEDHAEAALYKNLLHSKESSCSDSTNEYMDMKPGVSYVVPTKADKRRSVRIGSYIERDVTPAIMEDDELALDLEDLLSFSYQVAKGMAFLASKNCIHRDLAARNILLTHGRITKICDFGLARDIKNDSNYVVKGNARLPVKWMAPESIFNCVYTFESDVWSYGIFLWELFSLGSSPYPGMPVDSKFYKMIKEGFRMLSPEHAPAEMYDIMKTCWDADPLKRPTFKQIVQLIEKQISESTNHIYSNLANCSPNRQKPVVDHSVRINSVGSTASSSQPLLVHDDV
Chain of Tyrosine-protein kinase Lck (Homo sapiens) (P06239 2-509 limits assumed): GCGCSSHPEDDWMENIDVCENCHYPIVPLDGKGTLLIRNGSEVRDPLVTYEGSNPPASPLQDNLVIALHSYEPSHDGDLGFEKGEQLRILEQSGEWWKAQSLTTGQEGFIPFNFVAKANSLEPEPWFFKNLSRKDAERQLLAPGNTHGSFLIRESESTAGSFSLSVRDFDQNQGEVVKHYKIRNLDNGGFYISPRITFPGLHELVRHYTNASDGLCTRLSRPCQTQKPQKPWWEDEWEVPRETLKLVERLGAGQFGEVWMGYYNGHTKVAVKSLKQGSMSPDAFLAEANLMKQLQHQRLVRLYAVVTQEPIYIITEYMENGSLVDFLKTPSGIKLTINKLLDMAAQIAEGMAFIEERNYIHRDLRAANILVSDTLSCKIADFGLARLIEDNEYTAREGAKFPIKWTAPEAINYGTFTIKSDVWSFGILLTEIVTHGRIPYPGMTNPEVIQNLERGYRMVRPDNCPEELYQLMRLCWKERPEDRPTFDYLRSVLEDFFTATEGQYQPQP
Chain of Hepatocyte growth factor receptor (Homo sapiens) (P08581 whole entry): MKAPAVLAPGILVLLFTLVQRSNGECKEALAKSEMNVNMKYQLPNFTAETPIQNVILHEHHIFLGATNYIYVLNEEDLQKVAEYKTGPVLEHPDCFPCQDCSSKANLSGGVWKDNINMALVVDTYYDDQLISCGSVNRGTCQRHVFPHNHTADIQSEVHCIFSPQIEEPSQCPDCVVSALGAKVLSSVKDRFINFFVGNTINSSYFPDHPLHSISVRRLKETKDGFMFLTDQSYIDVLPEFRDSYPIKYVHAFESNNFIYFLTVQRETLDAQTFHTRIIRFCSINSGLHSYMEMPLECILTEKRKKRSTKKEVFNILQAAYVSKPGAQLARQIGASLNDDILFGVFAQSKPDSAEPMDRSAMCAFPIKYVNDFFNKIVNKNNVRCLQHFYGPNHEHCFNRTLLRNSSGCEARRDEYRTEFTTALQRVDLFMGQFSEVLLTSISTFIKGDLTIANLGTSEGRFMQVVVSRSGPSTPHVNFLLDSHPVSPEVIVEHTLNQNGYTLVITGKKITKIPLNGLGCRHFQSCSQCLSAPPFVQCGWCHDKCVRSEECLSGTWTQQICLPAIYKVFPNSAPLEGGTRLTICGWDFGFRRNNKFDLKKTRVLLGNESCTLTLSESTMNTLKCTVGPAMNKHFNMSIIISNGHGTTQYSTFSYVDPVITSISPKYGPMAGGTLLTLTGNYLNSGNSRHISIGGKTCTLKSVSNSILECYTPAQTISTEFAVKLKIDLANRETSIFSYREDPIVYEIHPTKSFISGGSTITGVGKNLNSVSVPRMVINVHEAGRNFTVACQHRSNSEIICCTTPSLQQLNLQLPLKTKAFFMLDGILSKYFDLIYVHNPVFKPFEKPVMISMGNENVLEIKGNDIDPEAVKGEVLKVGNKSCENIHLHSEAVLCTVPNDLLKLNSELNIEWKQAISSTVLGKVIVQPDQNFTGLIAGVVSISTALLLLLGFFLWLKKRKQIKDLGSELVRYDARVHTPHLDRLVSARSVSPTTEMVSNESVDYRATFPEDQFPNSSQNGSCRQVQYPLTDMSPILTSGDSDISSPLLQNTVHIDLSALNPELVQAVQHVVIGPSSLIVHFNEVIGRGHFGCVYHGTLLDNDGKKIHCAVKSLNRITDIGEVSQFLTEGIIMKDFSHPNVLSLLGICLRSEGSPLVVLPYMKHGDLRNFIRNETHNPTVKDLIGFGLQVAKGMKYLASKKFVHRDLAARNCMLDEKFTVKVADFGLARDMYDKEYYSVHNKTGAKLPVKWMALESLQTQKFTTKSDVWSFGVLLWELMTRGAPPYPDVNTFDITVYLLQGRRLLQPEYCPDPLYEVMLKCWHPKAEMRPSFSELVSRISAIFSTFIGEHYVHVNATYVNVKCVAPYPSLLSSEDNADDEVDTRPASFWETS
Chain of Tyrosine-protein kinase Lyn (Homo sapiens) (P07948 2-512 limits assumed): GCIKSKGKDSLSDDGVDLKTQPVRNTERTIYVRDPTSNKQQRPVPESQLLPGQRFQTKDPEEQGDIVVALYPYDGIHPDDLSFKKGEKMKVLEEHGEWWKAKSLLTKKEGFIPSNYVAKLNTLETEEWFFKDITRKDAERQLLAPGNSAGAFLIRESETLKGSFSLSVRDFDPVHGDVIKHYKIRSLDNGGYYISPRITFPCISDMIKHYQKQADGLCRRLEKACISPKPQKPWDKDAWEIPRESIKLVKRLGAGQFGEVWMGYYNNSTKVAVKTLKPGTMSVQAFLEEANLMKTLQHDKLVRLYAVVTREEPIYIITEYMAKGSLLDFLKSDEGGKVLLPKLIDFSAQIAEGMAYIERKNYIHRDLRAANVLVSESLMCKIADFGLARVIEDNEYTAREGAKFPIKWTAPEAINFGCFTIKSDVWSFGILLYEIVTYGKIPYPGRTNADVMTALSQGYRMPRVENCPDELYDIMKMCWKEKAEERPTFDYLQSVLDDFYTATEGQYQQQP
Chain of Mast/stem cell growth factor receptor Kit (Homo sapiens), P10721 [D816V] (P10721 whole entry D816V): as the sequence (P10721 whole entry V560G) above, with G560V, D816V counted along it
Chain of Leukocyte tyrosine kinase receptor (Homo sapiens) (P29376 whole entry): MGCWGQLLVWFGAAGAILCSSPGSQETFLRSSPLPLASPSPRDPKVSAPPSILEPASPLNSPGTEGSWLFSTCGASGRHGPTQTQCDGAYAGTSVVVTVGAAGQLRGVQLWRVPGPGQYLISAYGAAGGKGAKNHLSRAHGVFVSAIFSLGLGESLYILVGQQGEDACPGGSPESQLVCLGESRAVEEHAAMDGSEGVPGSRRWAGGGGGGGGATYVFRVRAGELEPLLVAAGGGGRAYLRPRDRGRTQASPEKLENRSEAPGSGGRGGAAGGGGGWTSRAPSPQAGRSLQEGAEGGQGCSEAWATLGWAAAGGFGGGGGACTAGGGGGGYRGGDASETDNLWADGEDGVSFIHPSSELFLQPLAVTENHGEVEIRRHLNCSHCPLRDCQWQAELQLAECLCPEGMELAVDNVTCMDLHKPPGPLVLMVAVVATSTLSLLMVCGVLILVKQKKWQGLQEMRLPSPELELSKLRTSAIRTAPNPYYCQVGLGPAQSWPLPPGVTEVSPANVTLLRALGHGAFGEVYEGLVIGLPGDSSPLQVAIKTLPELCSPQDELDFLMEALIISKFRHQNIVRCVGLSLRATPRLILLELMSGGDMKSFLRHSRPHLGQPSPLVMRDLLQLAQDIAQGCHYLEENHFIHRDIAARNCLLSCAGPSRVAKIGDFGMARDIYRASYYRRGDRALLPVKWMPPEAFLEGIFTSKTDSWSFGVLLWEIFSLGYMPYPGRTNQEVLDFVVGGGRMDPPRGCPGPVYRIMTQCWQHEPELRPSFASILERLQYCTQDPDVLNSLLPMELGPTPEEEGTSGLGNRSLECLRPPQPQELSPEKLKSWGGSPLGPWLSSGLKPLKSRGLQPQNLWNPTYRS
Chain of Mast/stem cell growth factor receptor Kit (Homo sapiens) (P10721 whole entry): as the sequence (P10721 whole entry V560G) above, with G560V counted along it
Chain of Mast/stem cell growth factor receptor Kit (Homo sapiens), P10721 [T670I] (P10721 whole entry T670I): as the sequence (P10721 whole entry V560G) above, with G560V, T670I counted along it

| Compound | inhibition [1] [%] | inhibition [2] [%] | inhibition [3] [%] | inhibition [4] [%] | inhibition [5] [%] | inhibition [6] [%] | inhibition [7] [%] | inhibition [8] [%] | inhibition [9] [%] | inhibition [10] [%] | inhibition [11] [%] | inhibition [12] [%] | inhibition [13] [%] | inhibition [14] [%] | inhibition [15] [%] | inhibition [16] [%] | inhibition [17] [%] | inhibition [18] [%] | inhibition [19] [%] | inhibition [20] [%] |
| --- | --- | --- | --- | --- | --- | --- | --- | --- | --- | --- | --- | --- | --- | --- | --- | --- | --- | --- | --- | --- |
| CS(=O)(=O)Nc1ccc(-c2cc(-c3ccccc3)cc(C(N)=O)c2N)cc1 | 21 | -0.43 | -0.86 | -1.07 | 4.26 | -0.45 | -2.55 | 1.3 | 2.43 | 2.46 | 2.83 | 0.46 | 3.24 | -1.81 | 0.8 | 0.78 | -0.18 | -1.07 | 2.34 | 1.31 |
| NS(=O)(=O)c1ccc(N/N=C2\C(=O)Nc3ccc(C(=O)NCc4ccncc4)cc32)cc1 | 12.5 | 3.05 | 12.7 | 1.57 | 4.42 | 1.34 | 10.7 | 2.05 | 8.27 | 2.1 | 2.51 | 5.87 | 17.7 | 3.02 | 14.7 | 1.29 | 1.37 | 5.14 | 13 | 9.84 |
| COc1ccccc1-c1cc(/C=C2\C(=O)Nc3ncc(Br)cc32)cc(Br)c1O | 27.9 | 4.84 | 1.87 | 3.92 | 3.21 | 1.58 | 4.31 | 2.46 | 8.22 | 3.94 | 5.69 | 6 | 14.4 | 4.58 | 9.46 | 3.28 | 7.77 | 1.57 | 4.03 | 1.98 |
| COc1c(C(N)=O)cc(-c2ccc(Cl)cc2)cc1-c1ccc(S(N)(=O)=O)cc1 | 11.2 | 3.27 | 3.88 | 1.48 | 2.82 | 1.14 | -3.65 | 3.23 | 2.89 | 5.37 | 6.74 | 5.65 | 6.7 | 3.05 | 3.95 | 2.2 | 6.71 | 10.9 | 5.98 | 2.39 |
| N#Cc1cccc(Nc2ncc(-c3ccccc3)o2)c1 | 79.6 | 1.87 | 2.5 | 2.85 | 35.8 | 4.29 | 23.8 | 2.79 | 1.76 | 4.04 | 3.55 | 3.97 | 10.5 | 2.56 | 9.05 | 0.53 | 4.24 | 2.46 | 5.36 | 1.86 |
| CC1=C(C(=O)Nc2ccc3[nH]ncc3c2)C(c2ccc(F)cc2)N=C(c2ccc(C(F)(F)F)nc2)N1 (stereo not given) | 5.44 | -0.02 | -2.78 | 1.78 | 1.33 | 1.39 | 3.28 | 3.06 | 2.27 | 1.67 | 3.48 | 2.25 | 5.17 | 0.9 | 3.68 | 1.51 | 2.57 | 3.67 | 2.53 | 2.32 |
| c1cnn2ncc(-c3ccnc(NCCCN4CCOCC4)n3)c2c1 | 5.88 | 6.89 | 4.06 | 9.96 | 3.97 | -0.98 | -1.13 | 1.55 | 1.64 | 2.87 | 2.33 | 5.49 | 3.64 | 2.77 | 0.53 | 3.19 | -0.16 | -0.1 | 0.15 | 2.04 |
